# KB-V1 cytotox = kills drug-selected multidrug resistant KB-V1 cells; KB-V1 MDR cells viability, CellTiter-Glo, 72 h; 3.4% of 400,000 active; Potency, µM (highest dose often 46.1 µM), usual class: cytotoxic; AID 1347076; also: potency is read from the fitted curve at half-maximal effect; % is scaled to controls: 0 for no effect and ±100 for the full control effect; nearly all actives have a fitted effect of over 60% in size
#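 Following 72 h at 37 degrees C with compound, KB-V1 cell viability was read by CellTiter-Glo luminescence, medium being phenol-red-free DMEM plus 10% FBS; concentration-response parameters came from normalized, curve-fitted qHTS data.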
# KB-3-1 tox = KB-3-1 parental cell cytotoxicity; Potency, µM (titrated, usually from 46.1 µM), actives largely listed as cytotoxic; 1.4% of 400,000 active; KB-3-1 viability, CellTiter-Glo ATP luminescence, 72 h; also: potency is read from the fitted curve at half-maximal effect; % is scaled to controls: 0 for no effect and ±100 for the full control effect; nearly all actives have a fitted effect of over 60% in size
#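 Here the drug-naive KB-3-1 line serves as comparator for MDR sub-line selectivity; cells received compound titrations, 72 h at 37 °C, then CellTiter-Glo readout.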
# IL-1B inflam inh = inhibitors of inflammasome signaling (IL-1 beta secretion); AID 743279; 4.7% of 360,000 active; THP-1 LPS/ATP IL-1B secretion, AlphaLISA, 16 h; stronger effect = lower value; activity change, % at 57.5 µM; in the data active = activity change below about -50%; inconclusive = mostly about -30% to -49%; also: % is scaled to controls: 0 for no effect and ±100 for the full control effect
#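 Secreted IL-1B measured by AlphaLISA bead assay after 16 h compound exposure of THP-1 cells; compounds (final up to 57.5 uM) added 1 h before LPS (250 ng/mL) and ATP (1.25 mM) stimulation; lower signal means less secretion.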
# MCF10A rereplic = induces DNA re-replication in MCF 10a normal breast cells. MCF 10A DNA re-replication, Hoechst nuclear intensity, 48 h. Potency, µM (highest dose often 46.1 µM), inactives show at the top dose activity, positive = re-replication, hits mostly activators. 2.9% of 350,000 active; also: potency is read from the fitted curve at half-maximal effect; % of control where 0% means no effect; nearly all actives have a fitted effect of over 50% in size
# SW480 rerep = induces DNA re-replication in SW480 colon adenocarcinoma cells | Potency, µM (series often up to 46.1 µM), inactives show at the top dose re-replication activation, hits mostly activators | AID 624297 | 1.8% of 340,000 active | SW480 DNA re-replication, Hoechst DNA content imaging, 48 h; also: potency is read from the fitted curve at half-maximal effect; % of control where 0% means no effect; nearly all actives have a fitted effect of over 55% in size
#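 250 cells/well; 23 nL cpd via pin tool; 48 hr, 37 C, 5% CO2; Hoechst 40 min; imager read of total nuclear intensity, ex 405/em 500-530 nm.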
# * hit, by the source's call; i = inactive; ? = inconclusive; nt = no result shown; [ ] = dose if it differs, or a comment. A selection: hits, their analogues and other compounds. The true share with any hit is near 9.9%. Unless noted, calls follow the shape of the dose curve; as a rule, active = well fitted curve in the direction sought with a large enough effect; inconclusive = small, poorly fitted or top-dose-only effect, or another doubt; inactive = no such curve, though single readings can be large; an effect the other way counts as inactive or inconclusive.
SMILES,KB-V1 cytotox,KB-3-1 tox,IL-1B inflam inh,MCF10A rereplic,SW480 rerep
O=C(COC(=O)c1ccccc1N1C(=O)C2C3CCC(C3)C2C1=O)c1ccccc1 (stereo not given),i,i,0,2%,-15%
NC(=O)C1(Nc2ccc(-c3ccc(Br)cc3)cc2)CCCC1,i,i,5,?,12%
CS(=O)(=O)n1nc(OC(=O)c2cccc3ccccc23)cc1N,i,i,-57*,3%,0%
Cn1c(SCc2ccc(F)cc2)nnc1-c1cccs1,16µM*,i,-18,1%,0%
O=C(NC1CCCCC1)C(c1ccco1)N(CCc1ccccc1)C(=O)C(F)(F)F (stereo not given),7.3µM*,?,17,2%,1%
CCOC(=O)c1ccccc1NC(=O)CN(c1cccc(C)c1C)S(=O)(=O)c1ccccc1,?,i,nt,nt,nt
C#CCSc1n[nH]c(=O)n1-c1cccc(C(F)(F)F)c1,i,i,39,4%,-3%
COCCN(CC(=O)Nc1cccc(C)c1C)C(=O)C1(c2ccccc2)CC1,18µM*,i,-10,-1%,0%
COc1ccc(C(C)C)cc1S(=O)(=O)NCCc1c(C)[nH]c2ccc(C)cc12,i,i,nt,nt,nt
Nc1ccncc1N,?,21µM*,-10,?,?
CC(C)(C)c1nnc(NS(=O)(=O)c2cc(Cl)ccc2Cl)s1,i,i,33,?,19%
COc1ccccc1-c1nnc(NC(=O)c2ccc(S(=O)(=O)N(C)Cc3ccccc3)cc2)o1,5.2µM*,?,34,?,21µM*
COc1cccc(C=C2SC(=S)NC2=O)c1,?,?,-7,16µM*,1%
Cc1c(OC(C)C(=O)NCc2ccncc2)ccc2c3c(c(=O)oc12)CCCC3 (stereo not given),i,i,?,15%,-1%
CCN1CCN(CCNC(=O)c2ccc3c(c2)N(Cc2ccc(F)cc2)C(=O)/C(=C/c2ccccc2)S3)CC1,?,?,-102*,?,?
Cc1cc(NC2CCCCC2)nc(-c2ccccc2O)n1,?,?,2,18µM*,0%
Cc1cc(-c2csc(NC(=O)c3ccc(=O)[nH]c3)n2)c(C)n1Cc1ccccc1,i,i,23,-11%,-1%
CC(C)(C)c1ccc(C(=O)NNC(=O)CNC(=O)c2cccs2)cc1,i,i,8,-3%,1%
CCOC(=O)c1[nH]c(C)c(CC(C)C)c1C,i,i,-17,0%,-11%
CC(=O)N(C(C)=O)C1=C(C#N)C2(CCCCC2)Cc2ccccc21,i,i,-74*,?,-5%
Cc1ccc(N(C)C(=O)c2ccc(CNc3c(N4CCC(C)CC4)c(=O)c3=O)cc2)cc1,i,i,11,1%,-3%
CN(CCOc1ccccc1)CC(=O)Nc1cc([N+](=O)[O-])ccc1Cl,?,i,-28,?,-1%
Fc1ccc(CSc2nc3ccccc3[nH]2)cc1,i,i,-63*,2%,-4%
CN(CC(=O)NCCN1CCN(Cc2ccccc2)CC1)S(=O)(=O)c1cccc2nsnc12,i,i,30,18%,-4%
CN(Cc1ccccc1)c1nc2c(S(=O)(=O)c3ccccc3)nnn2c2ccsc12,i,i,nt,nt,nt
SMILES,KB-V1 cytotox,KB-3-1 tox,IL-1B inflam inh,MCF10A rereplic,SW480 rerep
CCn1c(SCC(=O)N2CCCc3ccccc32)nc2cccnc21,i,i,-4,?,1%[9.22 µM]
CN(C)c1ccc(C=c2c3cc(O)ccc3n3c2cc(-c2ccccc2)[n+]3C)cc1,?,?,-105*,0%,15%
CC(C)C(NC(=O)c1c(F)cccc1F)C(=O)NCCc1ccc(S(N)(=O)=O)cc1 (stereo not given),i,i,18,12%,-7%
CC1CC(NC(=O)c2c(O)nc3ccccn3c2=O)CC(C)(C)C1 (stereo not given),21µM*,i,0,-4%,-4%
CC(CCCN(C)C)C(Cc1ccccc1)c1ccccc1 (stereo not given),i,i,-66*,?,?
CCOC(=O)/C=C(\C)Sc1cc(O)c2ccccc2c1O,i,i,-62*,?,17%
COc1cccc(N2CCN(c3nc(C)cc(=O)[nH]3)CC2)c1,i,i,10,-5%,1%
O=C(NCCC1=CCCCC1)C1CCN(S(=O)(=O)N2CCCC2)CC1,i,i,33,-1%,-8%
CC1(C(=O)Nc2cccnc2)Cc2c(-c3ccc4c(c3)OCO4)ccnc2O1 (stereo not given),?,15µM*,-22,nt,nt
COC(=O)c1ccc(NC(C)C(=O)OC)c([N+](=O)[O-])c1 (stereo not given),i,i,-4,18%,0%
CCCC1(CCC)NC(=O)N(CC(=O)N2CCc3ccccc32)C1=O,16µM*,i,-3,-1%,0%
CC1(Cc2cc(Cl)ccc2C(F)(F)F)C(=O)Nc2cc(F)ccc21 (stereo not given),?,i,-10,nt,nt
O=c1cc(CN2CCN(Cc3ccccc3)CC2)c2cc3c(cc2o1)CCC3,i,i,-69*,1%,-1%
O=C1[C@H]2[C@H](C=CC[C@H]2C(=O)N2CCN(c3ccccc3)CC2)CCN1Cc1ccccc1,?,?,2,-1%,-3%
Cc1ccc(NC(=S)N/N=C/c2c(Cl)cccc2Cl)c(C)c1,1.2µM*,0.58µM*,78,1.5µM*,1.3µM*
CCN1CCN(c2sc(S(=O)(=O)CC)nc2S(=O)(=O)c2ccc(Cl)cc2)CC1,?,i,-66*,nt,nt
CCOc1[nH]n(-c2ccccc2)c(=O)c1C=Nc1ccccc1,?,i,16,23µM*,?
Cc1cc(C)cc(N(CC(=O)N2CCC(C)CC2)S(=O)(=O)c2ccccc2)c1,16µM*,i,-28,4%,?
Cc1ccc(CCNC(=O)CCNS(=O)(=O)c2ccc3c(c2)oc(=O)n3C)cc1,i,i,28,-20%,-4%
Cc1ccc(-c2csc(NC(=O)c3cc([N+](=O)[O-])ccc3N3CCOCC3)n2)cc1,i,i,21,4%,-1%
C=CCN(CC=C)C(=O)c1ccc(OC2CCN(S(=O)(=O)N(C)C)CC2)cc1,21µM*,?,14,-2%,-3%
CCOC(=O)c1[nH]c(=O)[nH]c1CSc1ccccn1,i,i,-3,3%,-5%
Nc1ccc(-c2cc(-c3cccc(N)c3)nc(-c3ccccc3)n2)cc1,i,?,10,16µM*,?
Cc1ccccc1C(=O)/C(C#N)=N/Nc1c(C)n(C)n(-c2ccccc2)c1=O,0.46µM*,i,0,-4%,?
CC(C)C(NC(=O)c1ccc(Cl)cc1Cl)C(=O)NCCc1ccccn1 (stereo not given),i,i,4,0%,-3%
COCCN(CCOc1cc(C)cc(C)c1)Cc1ccc(Cl)cc1,?,i,7,18µM*,?

# Screening data from PubChem.
